ARNT-TACC3 inh: ARNT/TACC3 interaction disruption. inhibition, % at 9.99 µM. AlphaScreen His-ARNT PAS-B/GST-TACC3 binding, luminescence; TACC3 fragment carries E629A point mutation. Q9Y6A5. actives 0.66% (n = 390,000);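 active = mean inhibition of replicates at least 50% and at least half of replicates each reaching 50%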;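 note: 0% = complete ARNT plus TACC3 wells and 100% = ARNT alone without TACC3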
GSIS activator: primary screen for activators of insulin secretion dependent on glucose, INS-1E cells, GLuc reporter luminescence; INS-1E GLuc reporter insulin secretion, 2-3 h; activation, % at 16.6 µM; actives 0.61% (n = 370,000); AID 743287;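 active = lowest replicate activation of at least 40%, so every replicate reaches that level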;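 note: 0% = median of neutral control wells and 100% = median of IBMX positive control wells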
CendR NRP1 mod: NRP-1/CendR interaction modulation. inhibition, % at 25 µM. FAM-RPARPAR peptide binding to NRP-1, fluorescence polarization. actives 0.85% (n = 360,000). AID 602438;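 active = inhibition or corrected inhibition above about 18%, plus a signal ratio from 0.5 to 1.5, limit read from the data, passing the limit was not always enough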
ABCB6 inh MLPCN: blocks the human ABCB6 transporter | Q9NP58 | K562-ABCB6 porphyrin accumulation, flow cytometry, 1 h; hits give low values | fluorescence ratio to DMSO, % at 10 µM | actives 0.19% (n = 360,000) | AID 602162;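 active = fluorescence ratio to DMSO below 75%, the collection mean minus 3 SD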;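 note: signal is porphyrin accumulated inside mitochondria; 100% equals median channel fluorescence of DMSO control wells; lower ratio means ABCB6 inhibition with less porphyrin fluorescence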
Target sequence (Q9NP58 whole entry, looked up): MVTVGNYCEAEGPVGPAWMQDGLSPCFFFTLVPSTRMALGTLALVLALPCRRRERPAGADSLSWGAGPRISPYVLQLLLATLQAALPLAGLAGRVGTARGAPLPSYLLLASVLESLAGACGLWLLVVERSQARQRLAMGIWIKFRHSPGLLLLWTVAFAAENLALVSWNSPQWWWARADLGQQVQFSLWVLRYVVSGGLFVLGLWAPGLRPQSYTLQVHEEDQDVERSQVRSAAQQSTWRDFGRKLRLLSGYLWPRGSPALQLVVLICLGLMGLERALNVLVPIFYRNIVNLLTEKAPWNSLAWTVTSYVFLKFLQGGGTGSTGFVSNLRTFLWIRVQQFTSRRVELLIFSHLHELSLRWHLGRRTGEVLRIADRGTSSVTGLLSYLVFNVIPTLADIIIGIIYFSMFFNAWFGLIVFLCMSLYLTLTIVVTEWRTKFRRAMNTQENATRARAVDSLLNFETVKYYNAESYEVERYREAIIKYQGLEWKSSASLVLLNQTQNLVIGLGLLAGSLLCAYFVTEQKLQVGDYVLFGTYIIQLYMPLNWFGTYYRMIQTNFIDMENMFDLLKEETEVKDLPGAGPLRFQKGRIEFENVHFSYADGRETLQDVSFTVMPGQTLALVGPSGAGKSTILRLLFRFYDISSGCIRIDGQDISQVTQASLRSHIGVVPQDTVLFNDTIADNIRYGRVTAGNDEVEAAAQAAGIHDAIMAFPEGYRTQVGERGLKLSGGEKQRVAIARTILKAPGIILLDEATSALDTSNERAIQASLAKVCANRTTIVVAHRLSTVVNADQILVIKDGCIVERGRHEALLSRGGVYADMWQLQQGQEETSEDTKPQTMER
iPSC survival up: enhancers of human iPSC single-cell survival. hiPSC single-cell survival, ATPlite luminescence; 100% = ROCK inhibitor wells, 0% = DMSO. survival enhancement, % at 20 µM. actives 0.044% (n = 360,000). AID 602274; in the data active = survival enhancement above about 18%;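 note: cells exposed to compounds for 16 hours before the ATP read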
ABCB6 blocker 1: human ABCB6 transporter inhibition; shares compounds with ABCB6 inh MLPCN; K562-ABCB6 porphyrin accumulation, flow cytometry, 1 h; hits give low values; ratio response (% of DMSO), % at 10 µM; 700 tested, under 10 active;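 active = repeat-averaged ratio response below 75% of DMSO, the collection mean minus 3 SD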;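 note: median porphyrin fluorescence at 575 nm with 488 nm excitation from mitochondria; lower ratio means less porphyrin signal so ABCB6 inhibition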
An asterisk follows results filed as active. Compounds with a hit are over-represented: about 1.8% of the library has one in this group of screens.

For N#Cc1c2n(c3c(=O)n(Cc4ccccc4)cnc13)CCCC2 the results were ARNT-TACC3 inh -12, GSIS activator 12, CendR NRP1 mod -1, ABCB6 inh MLPCN 55*, iPSC survival up 1 and ABCB6 blocker 1 100.
COCC#Cc1ccc2c(c1)O[C@@H](CN(C)C(=O)C1CC1)[C@@H](C)CN([C@@H](C)CO)S2(=O)=O was read as ARNT-TACC3 inh -3 and GSIS activator 1.
`Cc1csc(=O)n1CC(=O)OCC(=O)Nc1ccc(C(N)=O)cc1` gave ARNT-TACC3 inh 1, GSIS activator 14, CendR NRP1 mod -14, ABCB6 inh MLPCN 98 and iPSC survival up -1.
Screening CC(C)N(C[C@H]1N[C@H](CO)[C@@H]1c1ccc(C2=CCCC2)cc1)C(=O)CN(C)C returned GSIS activator 14.
`Cc1coc2c1c(C)cc1oc(=O)c(CC(=O)NCC(=O)NCC(=O)O)c(C)c12` gave ARNT-TACC3 inh 16, GSIS activator 17, CendR NRP1 mod -17, ABCB6 inh MLPCN 105 and iPSC survival up 0.
For COc1ccc(OC)c(NC(=O)C2CC(=O)N(CCc3ccc(F)cc3)C2)c1 (stereo not given) the results were ARNT-TACC3 inh 21, CendR NRP1 mod -4, ABCB6 inh MLPCN 48*, iPSC survival up 0 and ABCB6 blocker 1 100.
`COc1ccc(N(CC(=O)Nc2c(C)n(C)n(-c3ccccc3)c2=O)S(=O)(=O)c2ccc(C)cc2)cc1` gave ARNT-TACC3 inh -3, GSIS activator -4, CendR NRP1 mod -5, ABCB6 inh MLPCN 72*, iPSC survival up -1 and ABCB6 blocker 1 100.
`CCOC(=O)C1=C(C)NC(C)=C(C(=O)OCC)C1C(=O)OCC(=O)N(C)Cc1ccccc1` gave ARNT-TACC3 inh -7, GSIS activator -36, CendR NRP1 mod 8, ABCB6 inh MLPCN 74*, iPSC survival up -1 and ABCB6 blocker 1 99.
CC(=O)Nc1ccc2c(c1)C(=O)N(C)[C@@H]1CC[C@H](CC(=O)NC3CCCCC3)O[C@@H]1CO2 was read as ARNT-TACC3 inh -31 and GSIS activator 11.
COc1ccc(-c2nnc(SCC(=O)N3CCc4ccccc4C3)o2)cc1 was read as ARNT-TACC3 inh 1, CendR NRP1 mod -6, ABCB6 inh MLPCN 56*, iPSC survival up 2 and ABCB6 blocker 1 101.
For CO[C@@H]1CN(C)C(=O)c2ccc(NC(C)=O)cc2OC[C@H](C)N(C(=O)Cc2cccnc2)C[C@H]1C the results were ARNT-TACC3 inh 7 and GSIS activator 17.
Screening C[C@@H]1CN([C@H](C)CO)C(=O)c2cc(NS(=O)(=O)c3ccc(F)cc3)ccc2O[C@@H]1CN(C)S(=O)(=O)c1ccc(F)cc1 returned ARNT-TACC3 inh -7 and GSIS activator -14.
`O=S(=O)(c1cccc(F)c1)N1CC[C@H]2[C@H](CO)Nc3ccc(C#Cc4cccc(F)c4)cc3[C@H]21` gave GSIS activator -8.
Screening COc1ccc(NC(=O)Nc2ccc3c(c2)[C@@H]2C[C@@H](CC(=O)NC4CCCCC4)O[C@H](CO)[C@@H]2O3)cc1 returned ARNT-TACC3 inh -1 and GSIS activator 10.
For O=c1[nH]c2ccccc2c2nc3ccccn3c12 the results were ARNT-TACC3 inh 15, CendR NRP1 mod -6, ABCB6 inh MLPCN 98 and iPSC survival up -4.
CCN(CC)C(=O)CSc1nc(O)c(Cc2ccccc2)c(=O)n1-c1ccccc1 was read as ARNT-TACC3 inh -12, CendR NRP1 mod 4, ABCB6 inh MLPCN 57*, iPSC survival up -1 and ABCB6 blocker 1 100.
Screening COCCCNC(=O)CCc1nnc2ccc(N3CCC(C)CC3)nn12 returned ARNT-TACC3 inh -3, GSIS activator 15, CendR NRP1 mod -1, ABCB6 inh MLPCN 94, iPSC survival up 0 and ABCB6 blocker 1 102.
Screening C[C@H]1CCCCO[C@@H](CN(C)CC2CCCCC2)[C@@H](C)CN([C@@H](C)CO)C(=O)c2cc(NC(=O)Nc3ccc4c(c3)OCO4)ccc2O1 returned ARNT-TACC3 inh 21 and GSIS activator -20.
`O=C(c1ccc(COc2ccc3ccccc3c2)o1)N1N=C(C(F)F)CC1(O)C(F)F` (stereo not given) gave ARNT-TACC3 inh 2, GSIS activator -31, CendR NRP1 mod -3, ABCB6 inh MLPCN 103, iPSC survival up 1 and ABCB6 blocker 1 101.
C/C=C/c1ccc(C2[C@H]3CNC[C@@H]2N3S(=O)(=O)Cc2ccccc2)cc1 (stereo not given in full) was read as GSIS activator 1.
`Cc1ccc(S(=O)(=O)N(C)C[C@@H]2Oc3ccc(NS(=O)(=O)c4ccccc4)cc3CC(=O)N([C@H](C)CO)C[C@@H]2C)cc1` gave ARNT-TACC3 inh 0 and GSIS activator -6.
For CCOC(=O)N1CCC(N2Cc3cccc(C(=O)NCc4ccccn4)c3C2=O)CC1 the results were ARNT-TACC3 inh 1, CendR NRP1 mod 4, ABCB6 inh MLPCN 73*, iPSC survival up 2 and ABCB6 blocker 1 99.
Screening Cc1cccc(Cc2c(C)nc3c(C(=O)NCc4ccco4)cnn3c2C)c1 returned ARNT-TACC3 inh 8, GSIS activator -26, CendR NRP1 mod -19, ABCB6 inh MLPCN 88, iPSC survival up 19* and ABCB6 blocker 1 101.
C[C@H]1CCCCO[C@@H](CN(C)C(=O)CCCN(C)C)[C@@H](C)CN([C@@H](C)CO)C(=O)c2cc(NS(C)(=O)=O)ccc2O1 was read as GSIS activator -2.
CCOC(=O)C1CCN(S(=O)(=O)c2ccc(OCC(=O)OC)cc2)CC1 was read as ARNT-TACC3 inh -3, GSIS activator 21, CendR NRP1 mod -22, ABCB6 inh MLPCN 99, iPSC survival up 1 and ABCB6 blocker 1 100.
For CC1(C(=O)NS(=O)(=O)c2cccc(C#N)c2)CCN1C(=O)Cc1ccccc1Cl (stereo not given) the results were CendR NRP1 mod -5, ABCB6 inh MLPCN 97, iPSC survival up -2 and ABCB6 blocker 1 100.
Screening Nc1nonc1-n1nncc1-c1ccccc1 returned ARNT-TACC3 inh -8, CendR NRP1 mod 10, ABCB6 inh MLPCN 6.0*, iPSC survival up 0 and ABCB6 blocker 1 100.
C[C@H](CO)N1C[C@H](C)[C@H](CN(C)C(=O)CC2CC2)Oc2cc(-c3cncnc3)ccc2S1(=O)=O was read as ARNT-TACC3 inh 14 and GSIS activator 4.
Screening CC(C)c1ccc(CC(=O)N2CCC2(C)C(=O)NS(=O)(=O)c2cccc(OC(F)F)c2)cc1 (stereo not given) returned GSIS activator -9, CendR NRP1 mod -10, ABCB6 inh MLPCN 95, iPSC survival up -1 and ABCB6 blocker 1 97.
Screening N#Cc1cccc(-c2ccc3c(c2)[C@H]2[C@H](CCN2Cc2cncnc2)[C@@H](CO)N3)c1 returned ARNT-TACC3 inh 0 and GSIS activator 12.
